The text below walks through data of PubChem BioAssay.

Active and inactive are the calls of the source.

Test [1] in a line: E. coli DRC41 culture turbidity changes, primary screen, E. coli filamentation inducer project, strain DRC41, OD650, 48 h (AID 1152).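 Note: E. coli MC1000 strain DRC41 lacking acrAB efflux pump and sulA.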 Conditions: E. coli DRC41 (acrAB sulA), higher = more signal, called active from +8 up or from −8 down.
Test [2] in a line: small-molecule binders of probe aLefty1, primary screen, biochemical, small-molecule microarray, 635/667 nm fluorescence (AID 1153).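 Note: score merges spot fluorescence with signal-to-noise ratio from the scanned slide images.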 Conditions: higher = more signal.
A short description of test [3]: PSAC antagonists in infected red cells, primary screen, cell-based, P. falciparum Indochina, OD700, 1 h (AID 1154). The note with it: P. falciparum Indochina infected RBC osmotic lysis, higher = more signal, called active from +8 up or from −8 down.
Test [4] is described as follows: PSAC antagonists in infected red cells, primary screen, cell-based, P. falciparum Indochina, OD700, 2 h (AID 1155).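 Note: lysis reports solute entry through the parasite surface anion channel PSAC; channel blockers reduce lysis of infected cells.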 The note with it: P. falciparum Indochina infected erythrocytes, osmotic lysis OD700; higher = more signal, called active from +8 up or from −8 down.
Test [5] can be described thus: osmotic lysis modulators in infected erythrocytes, primary screen, PSAC antagonist project, cell-based, P. falciparum Indochina, OD700, 3 h (AID 1156). Conditions: higher = more signal, called active from +8 up or from −8 down.
Test [6] can be described thus: PSAC antagonists in infected red cells, primary screen, cell-based, P. falciparum Indochina, OD700, 18 h (AID 1157). The note with it: P. falciparum Indochina infected erythrocytes, osmotic lysis OD700, 18 h; higher = more signal, called active from +8 up or from −8 down.
The nature of test [7]: modulators of S6 phosphorylation in cells, primary screen, cell-based, A549, cytoblot, luminescence, serum-stimulated (AID 1158).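 Note: serum-stimulated A549 lung adenocarcinoma cells; signal is phosphorylated S6 detected by cytoblot immunostaining with HRP secondary.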 The note with it: A549 phospho-S6 cytoblot, 5 h, higher = more signal.
For test [8], the target named is NADPH oxidase 2 (Homo sapiens) (UniProt P04839). The test can be described thus: NOX2-dependent H2O2 signal modulators, primary screen, NOX inhibitor project, cell-based, HEK293-NOX2, PMA-stimulated, Amplex Red fluorescence (AID 1159). Note: test concentration not given here. The note with it: 45 min, higher = more signal, called active from +8 up or from −8 down.
Sequence of NADPH oxidase 2 (Homo sapiens) (P04839 whole entry, looked up): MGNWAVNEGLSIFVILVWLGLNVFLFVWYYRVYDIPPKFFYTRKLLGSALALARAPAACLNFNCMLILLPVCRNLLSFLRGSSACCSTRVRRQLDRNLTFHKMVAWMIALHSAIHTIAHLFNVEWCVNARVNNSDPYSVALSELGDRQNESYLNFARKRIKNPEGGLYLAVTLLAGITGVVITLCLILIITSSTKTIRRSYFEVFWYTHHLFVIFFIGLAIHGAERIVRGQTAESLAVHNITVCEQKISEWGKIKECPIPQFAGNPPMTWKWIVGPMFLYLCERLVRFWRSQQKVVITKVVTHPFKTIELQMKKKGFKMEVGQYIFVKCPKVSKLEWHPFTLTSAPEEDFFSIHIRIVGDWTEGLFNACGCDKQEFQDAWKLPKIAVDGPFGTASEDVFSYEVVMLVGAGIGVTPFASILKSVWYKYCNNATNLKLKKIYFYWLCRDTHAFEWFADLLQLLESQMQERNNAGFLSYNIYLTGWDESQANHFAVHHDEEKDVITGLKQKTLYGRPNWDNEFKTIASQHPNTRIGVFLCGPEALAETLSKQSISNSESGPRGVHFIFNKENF
For test [9], the target named is NADPH oxidase 4 (Homo sapiens) (UniProt Q9NPH5). Nature of the test: NOX4-dependent H2O2 signal modulators, primary screen, NOX inhibitor project, cell-based, HEK293-NOX4, tetracycline-induced, Amplex Red fluorescence (AID 1160). The note with it: 45 min, higher = more signal, called active from +8 up or from −8 down.
Sequence of NADPH oxidase 4 (Homo sapiens) (Q9NPH5 whole entry, looked up): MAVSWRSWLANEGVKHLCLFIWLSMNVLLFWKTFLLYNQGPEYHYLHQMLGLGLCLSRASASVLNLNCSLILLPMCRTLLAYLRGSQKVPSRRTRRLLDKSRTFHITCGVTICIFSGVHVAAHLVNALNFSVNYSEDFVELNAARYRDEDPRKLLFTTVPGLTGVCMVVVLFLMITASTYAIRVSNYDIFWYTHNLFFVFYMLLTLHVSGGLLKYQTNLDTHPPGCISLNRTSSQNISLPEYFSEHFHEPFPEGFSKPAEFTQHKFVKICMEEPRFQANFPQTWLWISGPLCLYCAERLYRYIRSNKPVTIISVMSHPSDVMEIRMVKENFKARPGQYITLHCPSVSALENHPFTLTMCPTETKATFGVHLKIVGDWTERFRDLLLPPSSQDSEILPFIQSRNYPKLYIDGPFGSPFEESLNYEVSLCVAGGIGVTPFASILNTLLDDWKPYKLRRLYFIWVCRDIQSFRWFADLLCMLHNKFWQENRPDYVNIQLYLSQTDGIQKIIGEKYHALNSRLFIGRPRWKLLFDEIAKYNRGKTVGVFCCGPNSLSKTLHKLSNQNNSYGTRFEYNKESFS
Test [10] deals with NADPH oxidase 5 (Homo sapiens) (UniProt Q96PH1). The test can be described thus: NOX5-dependent H2O2 signal modulators, primary screen, NOX inhibitor project, cell-based, HEK293-NOX5, Amplex Red fluorescence (AID 1161). The note with it: HEK293-NOX5, ionomycin, 45 min, higher = more signal.
Sequence of NADPH oxidase 5 (Homo sapiens) (Q96PH1 whole entry, looked up): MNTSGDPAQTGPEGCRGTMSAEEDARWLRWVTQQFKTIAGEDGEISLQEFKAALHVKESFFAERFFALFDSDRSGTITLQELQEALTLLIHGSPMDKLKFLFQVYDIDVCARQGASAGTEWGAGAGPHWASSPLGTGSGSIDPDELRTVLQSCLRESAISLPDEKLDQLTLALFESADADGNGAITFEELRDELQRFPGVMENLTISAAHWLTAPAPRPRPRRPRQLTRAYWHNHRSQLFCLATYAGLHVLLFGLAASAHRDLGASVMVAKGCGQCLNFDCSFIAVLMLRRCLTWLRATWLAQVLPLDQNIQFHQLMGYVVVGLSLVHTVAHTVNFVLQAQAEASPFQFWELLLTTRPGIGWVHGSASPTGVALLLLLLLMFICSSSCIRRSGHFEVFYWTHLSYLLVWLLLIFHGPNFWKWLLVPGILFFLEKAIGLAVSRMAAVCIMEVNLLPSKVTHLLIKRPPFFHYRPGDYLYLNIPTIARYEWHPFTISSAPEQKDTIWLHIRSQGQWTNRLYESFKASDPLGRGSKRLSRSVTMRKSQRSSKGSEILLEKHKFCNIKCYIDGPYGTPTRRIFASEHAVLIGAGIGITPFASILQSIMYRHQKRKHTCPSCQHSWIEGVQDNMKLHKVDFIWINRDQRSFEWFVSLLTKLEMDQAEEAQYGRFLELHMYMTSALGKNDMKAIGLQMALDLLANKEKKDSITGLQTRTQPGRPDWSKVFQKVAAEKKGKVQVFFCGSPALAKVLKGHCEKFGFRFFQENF
Test [11] can be described thus: A549 cell viability effects, profiling panel, calcein-AM fluorescence, 48 h, basal (AID 1162). Note: test concentration not given here. Conditions: higher = more signal.
A short description of test [12]: adipocyte viability effects, profiling panel, cell-based, 3T3-L1 adipocytes, calcein-AM fluorescence, 48 h, basal (AID 1163). Note: test concentration not given here. The note with it: 3T3-L1 adipocytes viability, higher = more signal.
Test [13] is described as follows: HepG2 cell viability effects, profiling panel, calcein-AM fluorescence, 48 h, basal (AID 1164). Note: test concentration not given here. Conditions: higher = more signal.
The nature of test [14]: MM1S cell viability effects, profiling panel, calcein-AM fluorescence, 48 h, basal (AID 1165).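 Note: viability of MM1S multiple myeloma cells under basal unstimulated conditions; test concentration not given here.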 Conditions: higher = more signal.
Test [15] can be described thus: basal RPMI8226 viability, no added stimulus, profiling panel, cell-based, calcein-AM fluorescence, 48 h, PK04 Diversity Set (AID 1166).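 Note: cells grown under basal conditions without added stimulus; test concentration not given here.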 The note with it: RPMI8226 myeloma viability, higher = more signal.
Test [16] can be described thus: basal HepG2 mitochondrial membrane potential changes, profiling panel, cell-based, JC-1 fluorescence, 24 h, 100 nL compound (AID 1167). Note: test concentration not given here. Conditions: higher = more signal.
A short description of test [17]: basal 3T3-L1 adipocyte mitochondrial potential changes, profiling panel, cell-based, JC-1 fluorescence, 3T3-L1 adipocytes, 24 h, 100 nL compound (AID 1168). Note: test concentration not given here. The note with it: JC-1 mitochondrial fluorescence, higher = more signal, called active from +8 up or from −8 down.
The nature of test [18]: basal RPMI8226 mitochondrial membrane potential changes, profiling panel, cell-based, JC-1 fluorescence, 24 h, 100 nL compound (AID 1169). Note: test concentration not given here. Conditions: RPMI8226 myeloma, JC-1 mitochondrial potential fluorescence, higher = more signal.
Test [19] can be described thus: basal MM1S mitochondrial membrane potential changes, profiling panel, cell-based, JC-1 fluorescence, 24 h, 100 nL compound (AID 1170). Note: test concentration not given here. Conditions: higher = more signal.
Test [20] is described as follows: A549 lung cancer cell viability effects, profiling panel, resazurin fluorescence, 24 h, PK04 Diversity Set (AID 1171). Note: test concentration not given here. Conditions: higher = more signal, called active from +8 up or from −8 down. (Alamar Blue is a resazurin reagent that responds to reducing activity.)

`CC=CC1=C(CO)C(=O)[C@@H]2O[C@@H]2C1=O`: the z-score is 0.33 (inactive) in test [1]; -0.4 (inactive) in [3]; -0.344 (inactive) in [4]; -0.501 (inactive) in test [5]; -0.267 (inactive) in [6]; -0.292 in [7]. Besides, the z-score in test [8] is 2.08 (inactive); in [9] it was -0.329 (inactive); in test [10] it was 0.846; in test [11], -0.912; in test [12], -1.18; in test [13] it was -0.88. Further, the z-score in test [14] is -3.5; in test [15], -2.88; in [16] it was -1.86; in [17] it was -0.316 (inactive); in test [18] it was -1; in test [19], -2.1. Further, the z-score in test [20] was -0.315 (inactive). Moreover, the composite z-score in [2] was -0.202.
For `CC1O[C@H]2C3=C(C(=O)[C@@H]4O[C@@H]4[C@H]3O)[C@@H]1C1[C@@H](C)OC=C3[C@H](O)C4O[C@@H]4C(=NOCc4ccccc4)[C@]312` (stereo not given in full), the z-score in test [1] is -0.259 (inactive); in test [3], 1.3 (inactive); in test [4], 0.184 (inactive); in test [5] it was 0.0322 (inactive); in [6], 0.0995 (inactive); in test [7] it was -0.871. The z-score in [8] is 0.32 (inactive); in [9] it was 0.584 (inactive); in test [10], 0.445; in test [11], -0.434; in test [12], 0.145; in test [13] it was -1.65. Besides, the z-score is -3.58 in test [14]; -3.71 in [15]; -2.66 in test [16]; 0.435 (inactive) in test [17]; -0.856 in [18]; -2.28 in test [19]. Besides, the z-score in test [20] is -0.989 (inactive). Moreover, the composite z-score in test [2] is -0.184.
For the molecule `Cc1ccc(S(=O)(=O)N[C@H]2COC(=O)CC=C[C@H](C)[C@@H](NS(=O)(=O)c3ccc(C)cc3)COC(=O)CC=C[C@@H]2C)cc1`, the z-score is 0.373 (inactive) in [1]; 0.334 (inactive) in test [3]; 0.283 (inactive) in test [4]; 0.654 (inactive) in [5]; 0.441 (inactive) in [6]; -1.01 in [7]. Besides, the z-score in [8] is 0.152 (inactive); in test [9], -1.92 (inactive); in test [10], -1.01; in [11], -0.315; in test [12], 0.352; in [13], -0.521. For the same molecule, the z-score was 0.248 in test [14]; -0.11 in test [15]; 0.477 in test [16]; -0.0603 (inactive) in test [17]; 0.822 in test [18]; 0.507 in [19]. In test [20], the z-score was 0.694 (inactive). Also, the composite z-score in test [2] is -0.147.
For the molecule `CO[C@H]1COC(=O)CC=C[C@H](C)[C@@H](OC)COC(=O)[C@@H](C)NC(=O)CC=C[C@@H]1C`, the z-score in [1] is 0.0321 (inactive); in test [3], -0.848 (inactive); in test [4], -0.863 (inactive); in test [5] it was -0.372 (inactive); in [6], -1.99 (inactive); in [7], 1.03. For the same molecule, the z-score is -0.22 (inactive) in test [8]; 0.403 (inactive) in test [9]; -0.0966 in [10]; 0.181 in test [11]; 0.0797 in test [12]; -1.72 in test [13]. In addition, the z-score in test [14] is -0.227; in test [15], 0.0777; in test [16], -0.0888; in [17], -1.76 (inactive); in [18] it was -0.244; in [19] it was -0.582. For the same molecule, the z-score in [20] was 0.66 (inactive). Besides, the composite z-score in test [2] is -0.152.
As for `CCOC(=O)NN=C1C[C@@H](O)[C@@H](O)[C@@H]2[C@@H]3C(=O)N(Cc4ccccc4)C(=O)[C@@H]3CC[C@H]12`, the z-score in [1] is -0.356 (inactive); in test [3] it was 1.39 (inactive); in test [4], -0.673 (inactive); in [5], -0.0654 (inactive); in test [6], -1.36 (inactive); in test [7], 0.577. Moreover, the z-score was 1.15 (inactive) in test [8]; 0.547 (inactive) in test [9]; 0.0313 in [10]; 0.29 in test [11]; 0.114 in [12]; -1.05 in [13]. The z-score in [14] is 0.976; in test [15], -2; in [16], 0.366; in test [17], 0.42 (inactive); in test [18] it was 0.334; in test [19] it was -0.68. In addition, the z-score in test [20] was 0.939 (inactive). Moreover, in test [2], the composite z-score was -0.332.
`CC(C)CCN1CCc2nc(COc3ccccc3)c3c(c2C1)CO[C@@H](C)C3`: the z-score is -0.152 (inactive) in test [1]; 3.22 (inactive) in test [3]; 0.326 (inactive) in test [4]; 0.331 (inactive) in test [5]; 0.101 (inactive) in test [6]; -0.356 in test [7]. The z-score in [8] was 1.2 (inactive); in test [9], 0.131 (inactive); in test [10], 0.242; in test [11], -0.304; in test [12], -0.225; in [13], 0.665. In addition, the z-score in test [14] was 0.246; in test [15], -0.396; in test [16], 1.66; in test [17] it was -0.000112 (inactive); in test [18], -0.724; in test [19] it was 1.09. For the same molecule, the z-score in test [20] was -0.0622 (inactive). For the same molecule, the composite z-score in [2] was found to be 0.0768.
With `O=C1C[C@@H](O)[C@@H](O)[C@@H]2[C@@H]3C(=O)N(C[C@@H]4CCCO4)C(=O)[C@@H]3CC[C@H]12`, the z-score in test [1] was 0.555 (inactive); in [3] it was 0.651 (inactive); in [4] it was 0.461 (inactive); in test [5] it was -0.406 (inactive); in test [6] it was 0.376 (inactive); in test [7], -0.0289. For the same molecule, the z-score in test [8] is -0.453 (inactive); in test [9], -0.111 (inactive); in [10], -0.0473; in test [11] it was -0.232; in test [12], -0.42; in [13], 0.614. Also, the z-score in test [14] was 0.136; in test [15], 0.433; in [16] it was 0.446; in test [17] it was 0.763 (inactive); in [18] it was -0.131; in test [19], -0.586. Moreover, the z-score in [20] is -0.747 (inactive). Besides, the composite z-score in test [2] was -0.0969.
Regarding `COC(=O)CC=C[C@@H](C)[C@@H](C=NOC[C@H]1O[C@H](c2ccccc2)C=C[C@@H]1Oc1ccc(OC)cc1)NS(=O)(=O)c1ccc(C)cc1`, the z-score was -0.272 (inactive) in test [1]; 4.79 (inactive) in test [3]; 1.56 (inactive) in [4]; 0.949 (inactive) in test [5]; 0.857 (inactive) in test [6]; 0.0859 in test [7]. Besides, the z-score was -0.273 (inactive) in test [8]; 0.0179 (inactive) in test [9]; -0.523 in [10]; -1.31 in test [11]; -0.486 in [12]; -0.43 in test [13]. The z-score is -1.7 in [14]; -1.2 in test [15]; 0.0495 in test [16]; -1.06 (inactive) in test [17]; 0.689 in test [18]; -0.077 in [19]. For the same molecule, in test [20], the z-score was -0.374 (inactive). For the same molecule, the composite z-score in [2] was -0.147.
